The values that follow come from PMC11062922 (Nature Chemical Biology, 2023).

What all share (design): species or system human, MV4-11 + K-562 + COLO205 + SK-N-BE2 + OVCAR-8
The test system of one experiment is CAMK4. The conditions noted are these: read-out: apparent Kd, n = 1.
A further experiment relates to CDK4. The conditions noted are these: read-out: apparent Kd; compound concentrations:100 nM and 1000 nM (sheet 'Samples'); n = 1.
The test system of a further experiment is CDKL5. To be noted: read-out: apparent Kd; compound concentrations:100 nM and 1000 nM (sheet 'Samples'); n = 1.
The next experiment deals with CLK1. The conditions noted are these: read-out: apparent Kd, n = 1.
The test system of a further experiment is GSK3A. To be noted: read-out: apparent Kd, n = 1.
Another experiment deals with GSK3B. The conditions noted are these: read-out: apparent Kd, n = 1.
For another experiment, the system named is ICK. The conditions noted are these: read-out: apparent Kd, n = 1.
Another experiment deals with MERTK. To be noted: read-out: apparent Kd; compound concentrations:100 nM and 1000 nM (sheet 'Samples'); n = 1.
In a further experiment the test system is PRKCA. To be noted: read-out: apparent Kd; compound concentrations:100 nM and 1000 nM (sheet 'Samples'); n = 1.
The test system of the next experiment is PRKCB. To be noted: read-out: apparent Kd, n = 1.
The test system of the next experiment is PRKCD. To be noted: read-out: apparent Kd; compound concentrations:100 nM and 1000 nM (sheet 'Samples'); n = 1.
In a further experiment the test system is PRKCQ. The conditions noted are these: read-out: apparent Kd; compound concentrations:100 nM and 1000 nM (sheet 'Samples'); n = 1.
A further experiment deals with RPS6KA6. The conditions noted are these: read-out: apparent Kd; compound concentrations:100 nM and 1000 nM (sheet 'Samples'); n = 1.
The subject of another experiment is RPS6KB1. To be noted: read-out: apparent Kd; compound concentrations:100 nM and 1000 nM (sheet 'Samples'); n = 1.
Another experiment has as its system CSNK1A1. The conditions noted are these: read-out: apparent Kd; compound concentrations: 100 nM and 1000 nM (sheet 'Samples'), CATDS: 0.27381506430700697; n = 1.
Another experiment concerns RIOK2. The conditions noted are these: read-out: apparent Kd; compound concentrations: 100 nM and 1000 nM (sheet 'Samples'), CATDS: 0.35131899059620803; n = 1.
A further experiment relates to CAMK2B. To be noted: read-out: apparent Kd; compound concentrations:100 nM and 1000 nM (sheet 'Samples'); n = 1.
Another experiment deals with PBK. To be noted: read-out: apparent Kd; compound concentrations:100 nM and 1000 nM (sheet 'Samples'); n = 1.
A further experiment concerns PKN1. The conditions noted are these: read-out: apparent Kd; compound concentrations:100 nM and 1000 nM (sheet 'Samples'); n = 1.
A further experiment concerns CDC42BPB. The conditions noted are these: read-out: apparent Kd; compound concentrations: 100 nM and 1000 nM (sheet 'Samples'), CATDS: 0.117626319285852; n = 1.
A further experiment deals with CIT. To be noted: read-out: apparent Kd; compound concentrations: 100 nM and 1000 nM (sheet 'Samples'), CATDS: 0.106368492262706; n = 1.
The subject of a further experiment is CLK4. The conditions noted are these: read-out: apparent Kd, n = 1.
The subject of another experiment is MARK3. To be noted: read-out: apparent Kd; compound concentrations: 100 nM and 1000 nM (sheet 'Samples'), CATDS: 9.9321002689151103E-2; n = 1.
The test system of a further experiment is MELK. To be noted: read-out: apparent Kd, n = 1.
For a further experiment, the system named is PHKG2. To be noted: read-out: apparent Kd; compound concentrations: 100 nM and 1000 nM (sheet 'Samples'), CATDS: 0.61617859145014098; n = 1.
A further experiment deals with CDC42. To be noted: read-out: apparent Kd; compound concentrations: 100 nM and 1000 nM (sheet 'Samples'), CATDS: 0.12762221298853901; n = 1.
The test system of the next experiment is T1, DJA1.
T1 construct: gene DNAJA1
The conditions noted are these: read-out: apparent Kd; compound concentrations: 100 nM and 1000 nM (sheet 'Samples'), CATDS: 0.11539226669729399; n = 1.

A further experiment has as its system HSP90AA1. To be noted: read-out: apparent Kd; compound concentrations: 100 nM and 1000 nM (sheet 'Samples'), CATDS: 0.12399635685572399; n = 1.
In the next experiment the test system is HSP90B1. To be noted: read-out: apparent Kd; compound concentrations: 100 nM and 1000 nM (sheet 'Samples'), CATDS: 0.12934168659945999; n = 1.
Another experiment concerns HSPE1. The conditions noted are these: read-out: apparent Kd, compound concentrations: 100 nM and 1000 nM (sheet 'Samples'), n = 1.
A further experiment has as its system PGK1. The conditions noted are these: read-out: apparent Kd; compound concentrations: 100 nM and 1000 nM (sheet 'Samples'), CATDS: 0.21364088639266299; n = 1.
For a further experiment, the system named is PKM. To be noted: read-out: apparent Kd, compound concentrations: 100 nM and 1000 nM (sheet 'Samples'), n = 1.
Another experiment concerns CDK16. The conditions noted are these: read-out: apparent Kd; compound concentrations:100 nM and 1000 nM (sheet 'Samples'); n = 1.
Another experiment concerns CDK2. To be noted: read-out: apparent Kd; compound concentrations:100 nM and 1000 nM (sheet 'Samples'); n = 1.
The next experiment relates to CDK9. To be noted: read-out: apparent Kd; compound concentrations:100 nM and 1000 nM (sheet 'Samples'); n = 1.
A further experiment deals with CLK2. The conditions noted are these: read-out: apparent Kd; compound concentrations:100 nM and 1000 nM (sheet 'Samples'); n = 1.
In the next experiment the test system is NUAK2. To be noted: read-out: apparent Kd; compound concentrations:100 nM and 1000 nM (sheet 'Samples'); n = 1.
The next experiment has as its system PRKCI. The conditions noted are these: read-out: apparent Kd; compound concentrations:100 nM and 1000 nM (sheet 'Samples'); n = 1.
Another experiment relates to RPS6KA3. The conditions noted are these: read-out: apparent Kd; compound concentrations:100 nM and 1000 nM (sheet 'Samples'); n = 1.
For the next experiment, the system named is SLK. The conditions noted are these: read-out: apparent Kd; compound concentrations:100 nM and 1000 nM (sheet 'Samples'); n = 1.
The test system of the next experiment is STK26. The conditions noted are these: read-out: apparent Kd; compound concentrations:100 nM and 1000 nM (sheet 'Samples'); n = 1.
Another experiment has as its system VDAC3. The conditions noted are these: read-out: apparent Kd; compound concentrations:100 nM and 1000 nM (sheet 'Samples'); n = 1.
In a further experiment the test system is CDK10. The conditions noted are these: read-out: apparent Kd; compound concentrations: 100 nM and 1000 nM (sheet 'Samples'), CATDS: 0.11960358808183499; n = 1.
The test system of a further experiment is CSNK2A1;CSNK2A3. The conditions noted are these: read-out: apparent Kd; compound concentrations:100 nM and 1000 nM (sheet 'Samples'); n = 1.
In another experiment the test system is CSNK2A2. To be noted: read-out: apparent Kd; compound concentrations:100 nM and 1000 nM (sheet 'Samples'); n = 1.
In another experiment the test system is MYLK3. To be noted: read-out: apparent Kd; compound concentrations:100 nM and 1000 nM (sheet 'Samples'); n = 1.
The subject of another experiment is NUAK1. The conditions noted are these: read-out: apparent Kd; compound concentrations:100 nM and 1000 nM (sheet 'Samples'); n = 1.
The test system of another experiment is PRKAG1. To be noted: read-out: apparent Kd; compound concentrations:100 nM and 1000 nM (sheet 'Samples'); n = 1.
Where [1] appears, read: compound concentrations:100 nM and 1000 nM (sheet 'Samples').

Where two headings read alike, the source gives them in different places.

Regarding `Cl.Cn1cc(C2=C(c3cn(CCCN)c4ccccc34)C(=O)NC2=O)c2ccccc21` [RO0317549-002], the potency estimated from few doses in the experiment with CAMK4 (setting [1]) is 1430 nM; in the experiment on CDK4, 1650 nM; with CDKL5 it was 2060 nM; in the experiment on CLK1 (setting [1]), 1850 nM; in the experiment on GSK3A (setting [1]), 136 nM; in the experiment with GSK3B (setting [1]) it was 115 nM. Also, the potency estimated from few doses in the experiment on ICK (setting [1]) was 109 nM; in the experiment on MERTK, 1370 nM; in the experiment on PRKCA, 117 nM; in the experiment with PRKCB (compound concentrations: 100 nM and 1000 nM (sheet 'Samples'), CATDS: 6.3755563095046694E-2) it was 606 nM; with PRKCD, 93.3 nM; in the experiment on PRKCQ, 566 nM. Besides, the values for the potency estimated from few doses in the experiment on RPS6KA6 and in the experiment with RPS6KB1 were 44.1 nM and 1180 nM, respectively.
`COc1ccc(C2=C(N3CCc4ccccc43)C(=O)NC2=O)cc1` [SB-361058]: the potency estimated from few doses with CAMK4 (compound concentrations: 100 nM and 1000 nM (sheet 'Samples'), CATDS: 0.39976270483603599) is 1170 nM; with CSNK1A1 it was 2590 nM; with RIOK2 it was 1480 nM.
As to `C[C@@H]1CCN(C(=O)CO)C[C@@H]1N(C)c1ncnc2[nH]ccc12` [PFE-PKIS_34], the potency estimated from few doses with CAMK2B was 563 nM; with PBK it was 1930 nM; in the experiment with PKN1 it was 1140 nM.
Regarding `FC1=CC(C3=NC2=CC(OC)=C(OC)C=C2C(N[C@H]4[C@H]([C@](C)(O)C)CNC4)=N3)=C(O)C=C1.Cl.Cl` [CCT241533], the potency estimated from few doses in the experiment with CDC42BPB was 1010 nM; in the experiment with CIT, 1490 nM; with CLK1 (compound concentrations: 100 nM and 1000 nM (sheet 'Samples'), CATDS: 0.214527954353402), 163 nM; in the experiment on CLK4 (compound concentrations: 100 nM and 1000 nM (sheet 'Samples'), CATDS: 0.24205596503661) it was 121 nM; in the experiment with MARK3, 2010 nM; with MELK (compound concentrations: 100 nM and 1000 nM (sheet 'Samples'), CATDS: 9.4221597644958896E-2) it was 2590 nM. Besides, in the experiment with PHKG2, the potency estimated from few doses is 20.8 nM.
Regarding `Cn1cc(C2=C(c3c4n(c5ccccc35)CCCC4)C(=O)NC2=O)c2ccccc21` [RO0318259-000], the potency estimated from few doses with CDC42 was 1480 nM; in the experiment with DJA1, 1920 nM; in the experiment on HSP90AA1, 1590 nM; in the experiment on HSP90B1 it was 1440 nM; in the experiment with HSPE1 (CATDS: 0.19606542414911901), 644 nM; in the experiment with PGK1, 561 nM. In addition, the potency estimated from few doses in the experiment with PKM (CATDS: 0.14448823643602399) was 1130 nM.
Consider `CN(C)CCCC(=O)Nc1n[nH]c2nnc(-c3ccccc3)cc12.Cl` [SB-627772-A], for which the potency estimated from few doses with CDK16 is 1840 nM; in the experiment on CDKL5, 4.6 nM; in the experiment with GSK3A (setting [1]), 6.15 nM; in the experiment with GSK3B (setting [1]), 17.1 nM.
Turning to `Cn1cc(C2=C(c3cn(CCCSC(=N)N)c4ccccc34)C(=O)NC2=O)c2ccccc21` [RO0318220-000], the potency estimated from few doses in the experiment with CDK16 is 1720 nM; with CDK2, 1070 nM; in the experiment with CDK9 it was 694 nM; in the experiment with CLK1 (setting [1]) it was 785 nM; with CLK2, 434 nM; with CLK4 (setting [1]) it was 1430 nM. Moreover, the potency estimated from few doses is 158 nM with GSK3A (setting [1]); 183 nM in the experiment with GSK3B (setting [1]); 1720 nM with ICK (setting [1]); 1420 nM in the experiment on NUAK2; 41.5 nM in the experiment with PRKCA; 105 nM in the experiment on PRKCB (setting [1]). For the same molecule, the potency estimated from few doses in the experiment on PRKCD is 58.4 nM; in the experiment on PRKCI, 2280 nM; with PRKCQ, 121 nM; in the experiment on RPS6KA3 it was 1300 nM; in the experiment with RPS6KA6, 33.8 nM; with RPS6KB1, 419 nM. The potency estimated from few doses in the experiment with SLK was 2100 nM; with STK26 it was 1480 nM; in the experiment with VDAC3, 2310 nM.
For the molecule `Cn1cc(C2=C(c3cccnc3)C(=O)NC2=O)c2ccccc21` [RO0317886-000], the potency estimated from few doses was 1080 nM in the experiment on CDK10; 213 nM with GSK3A (compound concentrations: 100 nM and 1000 nM (sheet 'Samples'), CATDS: 0.212149107920546); 222 nM with GSK3B (compound concentrations: 100 nM and 1000 nM (sheet 'Samples'), CATDS: 0.208029225896153); 39.3 nM with HSPE1 (CATDS: 0.54374623342004202); 825 nM in the experiment on ICK (compound concentrations: 100 nM and 1000 nM (sheet 'Samples'), CATDS: 0.128713258557627); 1160 nM with PKM (CATDS: 0.11750793600078301).
On to `NS(=O)(=O)c1ccc(N/N=C2\C(=O)Nc3ccc(C(=O)NCCc4c[nH]cn4)cc32)cc1` [GW300660X], for which the potency estimated from few doses in the experiment on CDK16 is 1010 nM; in the experiment on CLK4 (setting [1]), 1230 nM; with CSNK2A1;CSNK2A3, 2310 nM; in the experiment with CSNK2A2 it was 1970 nM; in the experiment on GSK3A (setting [1]) it was 1220 nM; in the experiment with MELK (setting [1]), 2180 nM. Besides, the potency estimated from few doses in the experiment with MYLK3 is 735 nM; with NUAK1, 1450 nM; with PRKAG1, 1480 nM.
